# From PubChem BioAssay (NCI)
# Compounds without any hit were thinned out: in the full panel of roughly 79,000, 15% have a hit. Values without a mark were called inactive. The source made the active and inactive calls. Rule as the data show it: active = growth inhibition above about 70%; inactive = the rest.
# What was measured:
# [1] = NCI Yeast Anticancer Drug Screen. Data for the rad50 strain (AID 155);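 also: 0% = growth of vehicle-only cultures of the same strain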; conditions: S. cerevisiae rad50 strain growth inhibition, active compounds read high
# Outline: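 Genetically altered yeast (DNA repair pathway); compound treatment; growth inhibition vs vehicle ctrl.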
# [2] = NCI Yeast Anticancer Drug Screen. Data for the mec2-1 strain (AID 157); conditions: S. cerevisiae mec2-1 strain, active compounds read high
# Outline: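 Mutant yeast (mec2-1) grown with compound; growth inhibition relative to vehicle control reported.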
# [3] = NCI Yeast Anticancer Drug Screen. Data for the sgs1 mgt1 strain (AID 161);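 also: 0% = growth of cultures given vehicle only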; conditions: S. cerevisiae sgs1 mgt1 strain, active compounds read high
# Outline: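 This yeast growth screen uses a strain with defined DNA-repair lesions; compound-treated growth is compared with vehicle-treated growth.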
# [4] = NCI Yeast Anticancer Drug Screen. Data for the cln2 rad14 strain (AID 165);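 also: 0% = growth equal to vehicle treated cultures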; conditions: S. cerevisiae cln2 rad14 strain, active compounds read high
# Outline: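 Readout is yeast growth inhibition versus vehicle-treated controls, using a strain with cln2 and rad14 alterations exposed to compound.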
# [5] = NCI Yeast Anticancer Drug Screen. Data for the bub3 strain (AID 167); conditions: S. cerevisiae bub3 mutant strain, active compounds read high
# Outline: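 Yeast carrying a defined mutation is treated with each compound, and growth is compared with that of vehicle-exposed cells to give inhibition.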
# [6] = NCI Yeast Anticancer Drug Screen. Data for the mlh1 rad18 strain (AID 175); conditions: S. cerevisiae mlh1 rad18 strain growth inhibition, active compounds read high
# Outline: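 Genetically defined yeast (DNA repair-deficient) exposed to compounds; growth inhibition determined relative to vehicle.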
# [7] = at 5.0 µM (retest, dose inferred, filed as 0.5)
# [8] = at 50.0 µM (retest, dose inferred, filed as 5.0)
SMILES,"growth inhibition [1, 7]","growth inhibition [1, 8]",growth inhibition ([1]; at 50.0 µM),"growth inhibition [2, 7]","growth inhibition [2, 8]",growth inhibition ([2]; at 50.0 µM),"growth inhibition [3, 7]","growth inhibition [3, 8]",growth inhibition ([3]; at 50.0 µM),"growth inhibition [4, 7]","growth inhibition [4, 8]",growth inhibition ([4]; at 50.0 µM),"growth inhibition [5, 7]","growth inhibition [5, 8]",growth inhibition ([5]; at 50.0 µM),"growth inhibition [6, 7]","growth inhibition [6, 8]",growth inhibition ([6]; at 50.0 µM)
O=C1C(c2c[nH]c3ccc(Br)cc23)=Nc2ccc(Br)cc21,-1%,2%,88% (active),3%,21%,75.8% (active),-20%,-32%,85.5% (active),-6%,-18%,88.8% (active),-4%,-2%,82.2% (active),7%,25%,73.4% (active)
COc1ccc(C(=O)Nc2ccc(O)c(=O)cc2)cc1,2%,42%,93.5% (active),38%,59%,17.8%,25%,66%,73.3% (active),14%,2%,-60.6%,16%,15%,87.4% (active),21%,77% (active),55.6%
O=S(=O)(Nc1ccc2ccccc2c1)c1ccccc1,-10%,98% (active),97.7% (active),-21%,99% (active),98% (active),2%,99% (active),97.8% (active),7%,93% (active),92.2% (active),-9%,99% (active),97.2% (active),-18%,98% (active),98% (active)
N#[N+]c1ccc2c(S(=O)(=O)Oc3ccc(C(=O)c4ccccc4)c(OS(=O)(=O)c4cccc5c([O-])c([N+]#N)ccc45)c3)cccc2c1[O-],-10%,46%,82.5% (active),-7%,33%,85.3% (active),1%,59%,77.2% (active),36%,45%,84% (active),-3%,31%,77.1% (active),-13%,4%,72.7% (active)
CS(=O)(=O)OCCCN(CCCOS(C)(=O)=O)c1ccc(C=Nc2ccc(-c3csc(COc4ccc(Br)cc4Br)n3)cc2)cc1,18%,83% (active),86.3% (active),6%,83% (active),92.8% (active),13%,82% (active),90% (active),0%,83% (active),85.8% (active),5%,90% (active),89.2% (active),17%,85% (active),90.7% (active)
c1ccc(N/N=C(/CC/C(=N\Nc2ccccc2)c2ccccc2)c2ccccc2)cc1,6%,77% (active),95.5% (active),4%,90% (active),97% (active),-13%,82% (active),97.2% (active),-13%,81% (active),47.8%,-5%,89% (active),95.9% (active),18%,92% (active),97.5% (active)
CC(=O)O/C=C\COC(C)=O,4%,4%,79.8% (active),2%,-2%,47.8%,3%,2%,42.5%,3%,-2%,33.5%,6%,1%,86.3% (active),2%,6%,39.3%
O=C(CCl)Oc1c(Br)cc(-c2ccccc2)cc1Br,32%,95% (active),77.3% (active),42%,99% (active),56.1%,65%,99% (active),88.8% (active),57%,97% (active),41.9%,30%,98% (active),16.9%,73% (active),95% (active),82.2% (active)
O=C1c2ccccc2NC(=O)C2C1C(c1ccccc1)CC2(O)c1ccccc1 (centres undefined),7%,87% (active),62.5%,7%,88% (active),73.8% (active),16%,70% (active),72% (active),-14%,51%,68%,-27%,75% (active),69.5%,21%,86% (active),32.5%
FC(F)(F)C(C1=NC(C(F)(F)F)(C(F)(F)F)N=C(N2CCOCC2)O1)C(F)(F)F,24%,33%,24.8%,16%,28%,71.8% (active),20%,48%,30.4%,26%,45%,60.4%,36%,80% (active),13.6%,51%,66%,39.6%
COc1ccc(C(=O)C(CN2CCCC2)CN2CCCC2)cc1,-1%,75% (active),47.6%,4%,88% (active),88.1% (active),-5%,82% (active),44%,2%,54%,7.4%,-5%,81% (active),59.5%,3%,79% (active),69.3%
CCCCCCCCOc1ccc(/C=C/C(C)=N/NC(N)=NC)cc1OC,98% (active),98% (active),98.7% (active),98% (active),99% (active),99% (active),82% (active),99% (active),38.7%,72% (active),93% (active),98.3% (active),97% (active),99% (active),99% (active),99% (active),98% (active),98.5% (active)
CC(C)=Cc1cc2c(cc1O)CCC1C2CC[C@@]2(C)C1CC[C@@H]2O (some centres undefined),14%,16%,41.2%,-5%,24%,60.1%,-14%,8%,71% (active),7%,29%,78.6% (active),-29%,22%,45.8%,-1%,23%,54.2%
